Consider three compounds from PubChem BioAssay (EPA / NIEHS).

The AC50 is the midpoint of the concentration-response curve, whichever way the signal moves.

Calls of active or inactive are those of the source. How the source made its calls, unless noted: active means hit-call score of the fitted dose curve at least 0.9, where 1 is the maximum; inactive means score below 0.9.

Read-out in assay [1]: Protein phosphatase 2A (PPP2R4), PTPA (gene 5524)
As to the kind of experiment: LTEA_HepaRG_PPP2R4: Life Technologies and Expression Analysis (LTEA) Assay for Protein phosphatase 2A (PPP2R4) using HepaRG (AID 2283522). The conditions noted are these: mRNA level, 48 h; actives raise or lower the signal. Summed up:
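HepaRG, 48 h exposure, 8-pt half-log series from 100 uM, 0.5% DMSO vehicle, duplicates. Readout: PPP2R4 mRNA, Fluidigm qRT-PCR, housekeeping-normalized. Bidirectional curve fit vs DMSO baseline.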

Read-out in assay [2]: Phosphatase and tensin (PTEN), PTEN (gene 5728)
As to the kind of experiment: LTEA_HepaRG_PTEN: Life Technologies and Expression Analysis (LTEA) Assay for Phosphatase and tensin (PTEN) using HepaRG (AID 2283523). Conditions: mRNA level, 48 h; actives raise or lower the signal. Summed up: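 Expression of PTEN is quantified in the human liver line HepaRG following two days of dosing (top concentration 100 uM, half-log dilutions, 0.5% DMSO). Values derive from bidirectional curve fitting relative to DMSO controls.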

Read-out in assay [3]: solute carrier (SLC22A1), SLC22A1 (gene 6580)
As to the kind of experiment: LTEA_HepaRG_SLC22A1: Life Technologies and Expression Analysis (LTEA) Assay for solute carrier (SLC22A1) using HepaRG (AID 2283524). The conditions noted are these: mRNA level, 48 h; actives raise or lower the signal. Summed up: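 Transcript induction or suppression of SLC22A1 in human HepaRG cultures is scored after 48 h chemical treatment, with DMSO (0.5%) as baseline for bidirectional fitting. Concentrations span eight half-log points topping at 100 uM.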

Read-out in assay [4]: Pyruvate Dehydrogenase Kinase 4 (PDK4), PDK4 (gene 5166)
Description: LTEA_HepaRG_PDK4: Life Technologies and Expression Analysis (LTEA) Assay for Pyruvate Dehydrogenase Kinase 4 (PDK4) using HepaRG (AID 2283525). The conditions noted are these: mRNA level, 48 h; actives raise or lower the signal. In outline:
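Eight-point, half-log concentration series (max 100 uM, 0.5% DMSO) applied to differentiated HepaRG cells for 48 h in duplicate. Endpoint: PDK4 mRNA induction or repression by qRT-PCR against DMSO baseline.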

Read-out in assay [5]: NAD(P)H dehydrogenase [quinone] 1 (NQO1), NQO1 (gene 1728)
As to the kind of experiment: LTEA_HepaRG_NQO1: Life Technologies and Expression Analysis (LTEA) Assay for NAD(P)H dehydrogenase [quinone] 1 (NQO1) using HepaRG (AID 2283526). Conditions: mRNA level, 48 h; actives raise or lower the signal. In outline: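 qRT-PCR read-out (Fluidigm TaqMan), normalized to three housekeeping genes, after 48 h chemical exposure of HepaRG cells. Concentrations: eight points, top 100 uM, half-log steps, 0.5% DMSO vehicle. Gain or loss of signal fitted relative to DMSO.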

Read-out in assay [6]: Nuclear factor erythroid 2-related factor 2 (Homo sapiens) (UniProt Q16236)
As to the kind of experiment: LTEA_HepaRG_NFE2L2: Life Technologies and Expression Analysis (LTEA) Assay for Nuclear factor erythroid 2-related factor 2 (NFE2L2) Transcription Factor using HepaRG (AID 2283527).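 Further: TaqMan qRT-PCR transcript level normalised to ACTB GAPDH and POLR2A housekeeping genes.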 The conditions noted are these: mRNA level, 48 h; actives raise or lower the signal. Summed up:
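Human liver HepaRG line treated in duplicate for 48 h with an eight-point series topping at 100 uM. Gene expression of NFE2L2 by qRT-PCR, bidirectionally fitted against the vehicle control.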

Read-out in assay [7]: succinate dehydrogenase complex iron sulfur subunit B (SDHB), SDHB (gene 6390)
Description: LTEA_HepaRG_SDHB: Life Technologies and Expression Analysis (LTEA) Assay for succinate dehydrogenase complex iron sulfur subunit B (SDHB) using HepaRG (AID 2283528). The conditions noted are these: mRNA level, 48 h; actives raise or lower the signal. In outline: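 HepaRG, 48 h exposure, 8-pt half-log series from 100 uM in 0.5% DMSO, duplicates. Readout: SDHB mRNA by Fluidigm qRT-PCR vs housekeeping genes; bidirectional fit relative to DMSO.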

Read-out in assay [8]: Signal transducer and activator of transcription 3 (Homo sapiens) (UniProt P40763)
Description: LTEA_HepaRG_STAT3: Life Technologies and Expression Analysis (LTEA) Assay for Signal transducer and activator of transcription (STAT3) using HepaRG (AID 2283529). Conditions: mRNA level, 48 h; actives raise or lower the signal. In outline:
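In this transcriptional endpoint, HepaRG cultures receive test chemicals at up to 100 uM for 48 h, tested in duplicate. STAT3 mRNA is normalized to ACTB, GAPDH and POLR2A.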

Read-out in assay [9]: solute carrier (SLCO1B1), SLCO1B1 (gene 10599)
Description: LTEA_HepaRG_SLCO1B1: Life Technologies and Expression Analysis (LTEA) Assay for solute carrier (SLCO1B1) using HepaRG (AID 2283530). Conditions: mRNA level, 48 h; actives raise or lower the signal. In outline: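 SLCO1B1 transcript levels were quantified by TaqMan qRT-PCR using three housekeeping genes for normalization. This followed 48 h chemical exposure (100 uM top, half-log, 8 points, 0.5% DMSO) of HepaRG liver cells, with gain or loss fitted relative to DMSO.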

Read-out in assay [10]: sulfotransferase 2A1 (SULT2A1), SULT2A1 (gene 6822)
As to the kind of experiment: LTEA_HepaRG_SULT2A1: Life Technologies and Expression Analysis (LTEA) Assay for sulfotransferase 2A1 (SULT2A1) using HepaRG (AID 2283531). The conditions noted are these: mRNA level, 48 h; actives raise or lower the signal. In outline:
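Expression change of SULT2A1, by qRT-PCR with three housekeeping-gene normalization, was scored bidirectionally versus DMSO. Cells: differentiated HepaRG, dosed in duplicate for 48 h across 8 points, highest 100 µM, half-log dilution, 0.5% DMSO.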

Read-out in assay [11]: Transforming Growth Factor (TGFA), TGFA (gene 7039)
As to the kind of experiment: LTEA_HepaRG_TGFA: Life Technologies and Expression Analysis (LTEA) Assay for Transforming Growth Factor (TGFA) using HepaRG (AID 2283532). Conditions: mRNA level, 48 h; actives raise or lower the signal. Summed up: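 Gene expression of TGFA was quantified by qRT-PCR after human HepaRG cells were treated for 48 h with test chemicals (eight concentrations, highest 100 uM, 0.5% DMSO). Activity in either direction was fitted relative to DMSO.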

Read-out in assay [12]: Transforming Growth Factor (TGFB1), TGFB1 (gene 7040)
Description: LTEA_HepaRG_TGFB1: Life Technologies and Expression Analysis (LTEA) Assay for Transforming Growth Factor (TGFB1) Transporter using HepaRG (AID 2283533). Conditions: mRNA level, 48 h; actives raise or lower the signal. In outline:
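TGFB1 transcript measured by qRT-PCR with normalisation to three housekeeping genes (ACTB, GAPDH, POLR2A); human HepaRG line treated in duplicate for 48 hr with an 8-point series topping at 100 uM, 0.5% DMSO vehicle, bidirectionally fitted.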

Read-out in the next assay: TIMP1, TIMP1 (gene 7076)
Description: LTEA_HepaRG_TIMP1: Life Technologies and Expression Analysis (LTEA) Assay for TIMP1 using HepaRG (AID 2283534). The conditions noted are these: mRNA level, 48 h; actives raise or lower the signal. Summed up:
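Bidirectional change in TIMP1 transcript versus 0.5% DMSO, measured by TaqMan qRT-PCR with three housekeeping genes for normalization. HepaRG human liver cells dosed 48 h in duplicate, top concentration 100 uM with half-log dilutions.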

Read-out in assay [13]: Tumor necrosis factor receptor 1 (TNFRSF1A), TNFRSF1A (gene 7132)
Description: LTEA_HepaRG_TNFRSF1A: Life Technologies and Expression Analysis (LTEA) Assay for Tumor necrosis factor receptor 1 (TNFRSF1A) using HepaRG (AID 2283535). The conditions noted are these: mRNA level, 48 h; actives raise or lower the signal. Summed up: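 mRNA measured by qRT-PCR (TaqMan, Fluidigm arrays) against ACTB/GAPDH/POLR2A housekeepers after 48 h chemical exposure of HepaRG cells. Top concentration 100 uM, half-log 8-point series, duplicates; vehicle 0.5% DMSO, both fit directions.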

Read-out in assay [14]: Thyroid Hormone Responsive (THRSP), THRSP (gene 7069)
Description: LTEA_HepaRG_THRSP: Life Technologies and Expression Analysis (LTEA) Assay for Thyroid Hormone Responsive (THRSP) using HepaRG (AID 2283536). Conditions: mRNA level, 48 h; actives raise or lower the signal. In outline: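 Cell model: human HepaRG, approx. 100,000 cells/well, 0.5% DMSO vehicle. Exposure lasts 48 h; phenobarbital 1 mM serves as induction positive control. Gene expression is measured by qRT-PCR against three endogenous control genes.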

Read-out in assay [15]: Cellular tumor antigen p53 (Homo sapiens) (UniProt P04637)
As to the kind of experiment: LTEA_HepaRG_TP53: Life Technologies and Expression Analysis (LTEA) Assay for Tumor Protein P53 (TP53) using HepaRG (AID 2283537). The conditions noted are these: mRNA level, 48 h; actives raise or lower the signal. In outline:
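HepaRG, 48 h exposure, top 100 uM, half-log 8-point, 0.5% DMSO vehicle, duplicates. Read: TP53 mRNA by TaqMan qRT-PCR, normalised to ACTB/GAPDH/POLR2A; bidirectional fit vs DMSO.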

Read-out in assay [16]: UDP glucuronosyltransferase (UGT1A1), UGT1A1 (gene 54658)
Description: LTEA_HepaRG_UGT1A1: Life Technologies and Expression Analysis (LTEA) Assay for UDP glucuronosyltransferase (UGT1A1) using HepaRG (AID 2283538). The conditions noted are these: mRNA level, 48 h; actives raise or lower the signal. In outline: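 HepaRG, 48 h chemical exposure (top 100 uM, half-log 8-pt, 0.5% DMSO vehicle), duplicate wells; qRT-PCR (TaqMan, Fluidigm array) for UGT1A1 mRNA, housekeeping-normalized; bidirectional curve fit vs DMSO baseline.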

Read-out in assay [17]: UDP glucuronosyltransferase (UGT1A6), UGT1A6 (gene 54578)
Description: LTEA_HepaRG_UGT1A6: Life Technologies and Expression Analysis (LTEA) Assay for UDP glucuronosyltransferase (UGT1A6) using HepaRG (AID 2283539). The conditions noted are these: mRNA level, 48 h; actives raise or lower the signal. In outline:
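Expression was quantified by TaqMan qRT-PCR on Fluidigm arrays with ACTB/GAPDH/POLR2A normalization and bidirectional fitting against 0.5% DMSO. HepaRG cells (~100,000/well) were treated in duplicate for 48 h at eight half-log concentrations up to 100 uM in serum-free induction medium.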

Read-out in assay [18]: X-box binding protein 1 (XBP1), XBP1 (gene 7494)
As to the kind of experiment: LTEA_HepaRG_XBP1: Life Technologies and Expression Analysis (LTEA) Assay for X-box binding protein 1 (XBP1) using HepaRG (AID 2283540). The conditions noted are these: mRNA level, 48 h; actives raise or lower the signal. Summed up:
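XBP1 transcript by qRT-PCR (housekeeping-normalized: ACTB, GAPDH, POLR2A) after 48 h chemical treatment of HepaRG cells, 8-point half-log series topping at 100 uM, vehicle 0.5% DMSO. Gain and loss of signal fitted relative to DMSO.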

Assay [19] can be described thus: LTEA_HepaRG_LDH_cytotoxicity: Cytotoxicity Assessment in the Life Technologies and Expression Analysis (LTEA) Assay (AID 2283563; active means hit-call score of the fitted dose curve at least 0.9, where 1 is the maximum). Summed up: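 LDH release into culture medium read after 48 h chemical treatment of HepaRG cells. Duplicate wells, eight-point half-log series topping at 100 uM, 0.5% DMSO vehicle and baseline.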

Chain of Nuclear factor erythroid 2-related factor 2 (Homo sapiens) (Q16236 whole entry, looked up): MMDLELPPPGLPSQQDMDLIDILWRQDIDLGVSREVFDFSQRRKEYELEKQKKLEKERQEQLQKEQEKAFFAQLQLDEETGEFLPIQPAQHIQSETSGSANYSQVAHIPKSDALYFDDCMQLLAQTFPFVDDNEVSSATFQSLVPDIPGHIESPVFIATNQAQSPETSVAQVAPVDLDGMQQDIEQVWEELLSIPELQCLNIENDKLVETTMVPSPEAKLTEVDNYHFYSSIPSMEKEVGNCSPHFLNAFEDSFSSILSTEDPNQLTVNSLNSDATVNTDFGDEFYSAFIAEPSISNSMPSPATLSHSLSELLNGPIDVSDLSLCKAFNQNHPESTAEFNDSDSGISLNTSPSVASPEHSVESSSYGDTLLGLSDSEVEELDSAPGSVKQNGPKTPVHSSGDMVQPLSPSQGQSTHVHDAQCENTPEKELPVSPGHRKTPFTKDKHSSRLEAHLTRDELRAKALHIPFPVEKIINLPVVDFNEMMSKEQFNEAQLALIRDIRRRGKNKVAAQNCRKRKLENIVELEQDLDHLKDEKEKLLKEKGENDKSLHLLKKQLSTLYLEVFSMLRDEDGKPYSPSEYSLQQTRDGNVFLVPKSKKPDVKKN
Chain of Signal transducer and activator of transcription 3 (Homo sapiens) (P40763 whole entry, looked up): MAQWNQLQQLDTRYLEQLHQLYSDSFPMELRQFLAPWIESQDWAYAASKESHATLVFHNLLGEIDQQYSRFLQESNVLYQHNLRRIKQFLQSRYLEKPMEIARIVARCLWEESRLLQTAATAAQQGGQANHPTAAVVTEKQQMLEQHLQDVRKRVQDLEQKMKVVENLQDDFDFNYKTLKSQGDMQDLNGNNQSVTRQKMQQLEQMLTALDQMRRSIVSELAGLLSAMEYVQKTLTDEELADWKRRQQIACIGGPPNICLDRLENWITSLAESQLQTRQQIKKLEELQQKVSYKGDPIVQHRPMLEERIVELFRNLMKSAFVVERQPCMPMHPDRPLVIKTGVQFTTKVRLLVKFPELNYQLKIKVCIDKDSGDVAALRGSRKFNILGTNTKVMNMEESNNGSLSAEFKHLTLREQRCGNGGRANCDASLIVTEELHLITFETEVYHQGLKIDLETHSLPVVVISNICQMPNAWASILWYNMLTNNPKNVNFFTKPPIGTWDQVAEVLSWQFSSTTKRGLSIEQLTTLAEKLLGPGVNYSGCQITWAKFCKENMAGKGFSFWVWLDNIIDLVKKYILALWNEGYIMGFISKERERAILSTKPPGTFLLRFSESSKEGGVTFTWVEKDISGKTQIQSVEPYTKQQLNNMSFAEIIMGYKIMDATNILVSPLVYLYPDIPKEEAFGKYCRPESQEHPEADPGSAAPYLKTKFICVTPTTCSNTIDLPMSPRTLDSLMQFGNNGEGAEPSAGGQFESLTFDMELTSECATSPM
Chain of Cellular tumor antigen p53 (Homo sapiens) (P04637 whole entry, looked up): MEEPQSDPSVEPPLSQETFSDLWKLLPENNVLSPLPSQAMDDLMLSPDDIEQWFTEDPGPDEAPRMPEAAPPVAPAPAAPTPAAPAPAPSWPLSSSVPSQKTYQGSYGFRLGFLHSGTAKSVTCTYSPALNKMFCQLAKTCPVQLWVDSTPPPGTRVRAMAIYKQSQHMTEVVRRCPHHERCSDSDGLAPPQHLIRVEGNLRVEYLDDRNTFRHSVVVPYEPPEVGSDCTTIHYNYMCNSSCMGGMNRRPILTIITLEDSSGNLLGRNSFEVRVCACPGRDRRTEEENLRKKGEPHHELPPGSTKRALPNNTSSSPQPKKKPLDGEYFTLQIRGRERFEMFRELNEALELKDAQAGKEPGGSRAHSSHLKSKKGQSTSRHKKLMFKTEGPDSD

For `CC(C)N(C(=O)SCC(Cl)=C(Cl)Cl)C(C)C`, the compound was called inactive in [1], in assay [2], in [3], in [4], in assay [5] and in assay [6]. In addition, the compound was called inactive in assay [7], in assay [8], in [9], in assay [10], in [11] and in assay [12]. In addition, the outcome with TIMP1, TIMP1 (gene 7076) was “inactive”; in assay [13], “inactive”; in [14] it was “inactive”; in assay [15], “inactive”; in [16], “inactive”; in assay [17] it was “inactive”. In addition, the result in assay [18] and in [19] was inactive.

On to `Cc1nn(-c2cc(NS(C)(=O)=O)c(Cl)cc2Cl)c(=O)n1C(F)F`, for which the compound was called inactive in assay [1], in assay [2], in assay [3], in assay [4], in [5] and in assay [6]. The compound was classed as inactive in assay [7], in [8], in assay [9], in [10], in assay [11] and in assay [12]. In addition, the outcome with TIMP1, TIMP1 (gene 7076) is “inactive”; in assay [13], “inactive”; in [14] it was “inactive”; in assay [17], “inactive”; in assay [18] it was “inactive”; in [19], “inactive”. Moreover, the concentration at half-maximal activity (AC50) in assay [16] was 18.4 µM (active).

With `CCOP(=S)(OCC)OC(Cl)C(Cl)(Cl)Cl` (centres undefined), the compound was classed as inactive in assay [1], in [2], in [3], in assay [4], in [5] and in assay [6]. For the same compound, the result in assay [7], in assay [8], in [9], in assay [10], in [11] and in [12] was inactive. In addition, the outcome with TIMP1, TIMP1 (gene 7076) was “inactive”; in assay [13] it was “inactive”; in assay [14], “inactive”; in assay [15], “inactive”; in [17], “inactive”; in [18], “inactive”. In [19], the compound was classed as inactive. In addition, in [16], the half-maximal activity concentration (AC50) was 30.7 µM (active).
